This is a sample that favours compounds with a hit; in the whole collection about 10% have one here.
GPT2 inhibitor: Primary qHTS assay for inhibitors of Glutamate pyruvate transaminase 2 (GPT2). Alanine aminotransferase 2 (Homo sapiens), Q8TD30. Recombinant GPT2, coupled pyruvate oxidase/HRP Amplex Red fluorescence. Potency, µM (doses to about 57.7 µM), hits mostly inhibitors. 0.25% of 100,000 active. AID 1671188, 2021; note: nearly all actives have a fitted effect of over 60% in size
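Fluorescence read-out: pyruvate from GPT2 turnover coupled to pyruvate oxidase, HRP and Amplex Red (0.2mM ThPP, 0.2U/mL PO and HRP, 50uM Amplex final). Substrates 250uM a-KG, 2mM L-alanine; enzyme 10ng/uL; 30 min RT.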
HEK293 tox: Cytotoxic Profiling in HEK 293 Cell Line of Diverse Libraries Using Quantitative High-Throughput Screening. 6.6% of 94,000 active. HEK 293 viability, ATP luminescence (CellTiter-Glo), 48-72 h. AID 1345083, 2018. Potency, µM (titrated, usually from 115 µM), actives largely listed as inhibitors; note: nearly all actives have a fitted effect of over 60% in size
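Cells seeded first (HEK 293, 250 cells/well), then compound added by pintool. Incubation ran 48 or 72 hr at 37 degree Celsius. CellTiter-Glo was added and luminescence imaged after 10 min at room temperature.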
NPR1 antag: Natriuretic polypeptide receptor (hNpr1) antagonism - Primary qHTS; Potency, µM (top dose mostly 46.3 µM), hits mostly inhibitors; 1.6% of 76,000 active; Atrial natriuretic peptide receptor 1 (Homo sapiens), P16066; HEK293 hNpr1 GloSensor cGMP, ANP-stimulated luminescence; calls by dose curve; note: nearly all actives have a fitted effect of over 60% in size
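Compound pre-incubated 30 min at room temperature on GloSensor-loaded HEK293 cells stably carrying hNpr1 and the pGS-40F cGMP biosensor. Stimulation uses hNppA at 0.1 nM final; luminescence is taken at baseline and 20 min post-agonist.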
3T3 cytotox: Cytotoxic Profiling in NIH 3T3 Cell Line of Diverse Libraries Using Quantitative High-Throughput Screening | NIH 3T3 viability, CellTiter-Glo ATP luminescence, 48-72 h | Potency, µM (series often up to 96.7 µM), actives largely listed as inhibitors | 4.3% of 94,000 active | AID 1345082, 2018; note: nearly all actives have a fitted effect of over 55% in size
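Cells were seeded at 400 per well, treated with pin-transferred compound, and kept 48 or 72 hr at 37 °C before CellTiter-Glo addition and luminescence imaging of cellular ATP.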
Luciferase inh: Firefly luciferase inhibition profiling of diverse chemical library using quantitative high-throughput screening; 2.5% of 76,000 active; Potency, µM (highest dose often 115 µM), usual class: inhibitors; purified P. pyralis luciferase, luminescence, biochemical; note: nearly all actives have a fitted effect of over 65% in size
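Inhibitors were tested against purified firefly luciferase in a biochemical, low-substrate format (both substrates at 10uM) and luminescence measured with a CCD imager.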
NPR1 antag cnf: Natriuretic polypeptide receptor (hNpr1) antagonism - Confirmation; shares compounds with NPR1 antag; HEK293 hNpr1 cGMP GloSensor luminescence, ANP-stimulated; Potency, µM (series often up to 57.6 µM), usual class: inhibitors; 76% of 1,400 active; calls by dose curve; note: nearly all actives have a fitted effect of over 70% in size
NPR2 antag: Natriuretic polypeptide receptor (hNpr2) antagonism - Subtype selectivity assay; shares compounds with NPR1 antag; Potency, µM (top dose mostly 57.6 µM), hits mostly inhibitors; HEK293 hNpr2 GloSensor cGMP luminescence, CNP-stimulated; AID 1347046, 2019; 67% of 1,400 active; calls by dose curve; note: nearly all actives have a fitted effect of over 70% in size
FLuc counter: Natriuretic polypeptide receptor (hNpr1) antagonism - Confirmation firefly luciferase (FLuc) inhibition counterscreen; shares compounds with NPR1 antag; purified FLuc enzyme, luminescence, Km substrate; Potency, µM (doses to about 57.6 µM), hits mostly inhibitors; 0.7% of 1,400 active
GloSensor ctrl: Natriuretic polypeptide receptor (hNpr1) antagonism - Counterscreen GloSensor control cell line | 69% of 1,400 active | shares compounds with NPR1 antag | HEK293 GloSensor cGMP, SNP-stimulated, luminescence | Potency, µM (titrated, usually from 57.6 µM), most hits filed as inhibitors; calls by dose curve; note: nearly all actives have a fitted effect of over 70% in size
Of the large screens only hits and unclear results are named; the others gave an inactive call (follow-up assays come after a bar, where shown). Unless noted, calls come from the whole dose curve; as a rule, active = well fitted curve in the direction sought with a large enough effect; inconclusive = small, poorly fitted or top-dose-only effect, or another doubt; inactive = no such curve, though single readings can be large; an effect the other way counts as inactive or inconclusive.

COCCNC(=O)Cc1c[nH]c2ncc(-c3ccccc3)cc12	3T3 cytotox inconclusive
Cn1cc(CN2C[C@H](C(=O)Nc3ccc(F)cc3)C[C@H]2c2cccc(C(F)(F)F)c2)cn1	HEK293 tox inconclusive, 3T3 cytotox inconclusive
O=C1Nc2ccccc2OCC12CCN(Cc1ccc(F)cc1)CC2	none
C[S+](=O)([O-])CCn1ncc2cc(OCC3CCN(C(=O)OC4CCCC4)CC3)ccc21	HEK293 tox inconclusive, NPR1 antag 10µM, 3T3 cytotox inconclusive | NPR1 antag cnf 10.9µM | NPR2 antag 10.9µM | FLuc counter inactive | GloSensor ctrl 9.68µM
Cc1nc(N2CCC(C(=O)NC3CCc4ccccc43)CC2)cc(C(F)(F)F)n1 (centres undefined)	HEK293 tox inconclusive, NPR1 antag inconclusive, 3T3 cytotox inconclusive | NPR1 antag cnf 22µM | NPR2 antag 19µM | FLuc counter inactive | GloSensor ctrl 17µM
CCOC(=O)[C@H]1[C@@H](O)C(=O)N(C(C)C)C12CCN(C(=O)c1cc(C)oc1C)CC2	3T3 cytotox inconclusive (no result: GPT2 inhibitor, NPR1 antag, Luciferase inh)
CCCCCNC(=O)c1ccccc1-c1ccc(OC)nn1	none (no result: GPT2 inhibitor, NPR1 antag, Luciferase inh)
COc1cccc(-c2ccc(CN3C4CCC3CN(C(=O)c3ccncc3)C4)cc2)c1	HEK293 tox inconclusive, 3T3 cytotox inconclusive (no result: NPR1 antag, Luciferase inh) | NPR1 antag cnf 12.2µM | NPR2 antag 15.3µM | FLuc counter inactive | GloSensor ctrl 13.7µM
Cc1ccc(C(=O)N2CCC(Cc3nc(-c4ccccc4)no3)CC2)s1	HEK293 tox 31.6µM, NPR1 antag 6.31µM, 3T3 cytotox inconclusive | NPR1 antag cnf 7.69µM | NPR2 antag 9.68µM | FLuc counter inactive | GloSensor ctrl 8.62µM
COc1cccc(CCC(=O)N2CCC(n3cc(-c4nc(-c5ccccc5)no4)nn3)C2)c1 (centres undefined)	HEK293 tox inconclusive, NPR1 antag 14.1µM, 3T3 cytotox inconclusive, Luciferase inh inconclusive | NPR1 antag cnf 21.7µM | NPR2 antag 24.3µM | FLuc counter inactive | GloSensor ctrl 21.7µM
O=C(c1ccncc1)N1CC2CCC(C1)N2Cc1ccc(-c2ccsc2)cc1	HEK293 tox inconclusive, NPR1 antag 2.51µM, 3T3 cytotox inconclusive | NPR1 antag cnf 6.85µM | NPR2 antag 6.85µM | FLuc counter inactive | GloSensor ctrl 6.11µM
COC(=O)C1=C(C)N=C2SC=C(CC(=O)N3CCC(C)CC3)N2C1c1cccc(OC)c1 (centres undefined)	HEK293 tox 39.8µM, NPR1 antag inconclusive, 3T3 cytotox inconclusive | NPR1 antag cnf inconclusive | NPR2 antag 19.3µM | FLuc counter inactive | GloSensor ctrl inactive
CN(C)C(=O)c1cc(-c2ccccc2F)cc2c1OCCN2Cc1cccnc1	GPT2 inhibitor inconclusive, HEK293 tox inconclusive | NPR1 antag cnf inconclusive | NPR2 antag inactive | FLuc counter inactive | GloSensor ctrl inactive
O=C1OCC2=C1C(c1ccc(Cl)cc1)NC(=O)N2CC(=O)N1CCC(Cc2ccccc2)CC1 (centres undefined)	HEK293 tox 28.2µM, NPR1 antag 12.6µM, 3T3 cytotox inconclusive | NPR1 antag cnf 19.3µM | NPR2 antag 24.3µM | FLuc counter inactive | GloSensor ctrl 19.3µM
CN(C)c1cccc(-c2cnc3[nH]cc(CC(=O)N4CCOCC4)c3c2)c1	HEK293 tox 79.4µM, NPR1 antag 31.6µM, 3T3 cytotox inconclusive | NPR1 antag cnf 22.2µM | NPR2 antag 28µM | FLuc counter inconclusive | GloSensor ctrl 25µM
COC(=O)C1=C(C)N=C2SC=C(CC(=O)N3CCCCC3)N2C1c1ccc(Cl)cc1 (centres undefined)	GPT2 inhibitor inconclusive, HEK293 tox inconclusive, NPR1 antag inconclusive | NPR1 antag cnf inconclusive | NPR2 antag inconclusive | FLuc counter inactive | GloSensor ctrl inactive
COc1ccc(OC)c(CNC(=O)c2ccc(-c3ccc(N4CCSCC4)nc3)cc2)c1	HEK293 tox inconclusive, NPR1 antag 7.08µM, 3T3 cytotox inconclusive | NPR1 antag cnf 6.85µM | NPR2 antag 6.85µM | FLuc counter inactive | GloSensor ctrl 6.11µM
CC(C)c1ccc(N2C(=O)[C@@H]3C[C@@H](NC(=O)C4CCN(c5nccc(C(F)(F)F)n5)CC4)CCN3C2=O)cc1	HEK293 tox inconclusive, NPR1 antag inconclusive, 3T3 cytotox inconclusive | NPR1 antag cnf inconclusive | NPR2 antag inconclusive | FLuc counter inactive | GloSensor ctrl inconclusive
FC(F)(F)C1CN(c2ccnc3ccc(Cl)cc23)CCO1 (centres undefined)	HEK293 tox 40µM, NPR1 antag 11µM, 3T3 cytotox inconclusive | NPR1 antag cnf 22µM | NPR2 antag 22µM | FLuc counter inactive | GloSensor ctrl 22µM
COc1ccc(-c2ccc3ncn(-c4ccc(F)cc4F)c(=O)c3n2)cc1OC	HEK293 tox inconclusive, 3T3 cytotox inconclusive
COc1cc(Cl)ccc1C(=O)N1CCC(Cc2nc(-c3ccc(F)cc3)no2)CC1	HEK293 tox inconclusive, NPR1 antag 5.6µM, 3T3 cytotox 11µM | NPR1 antag cnf 4.8µM | NPR2 antag 6.1µM | FLuc counter inactive | GloSensor ctrl 6.9µM
CC1(c2ccccc2)N(Cc2ccc(O)cc2)C(=O)OC12CCN(C(=O)Cc1ccccc1)CC2 (centres undefined)	HEK293 tox inconclusive, 3T3 cytotox inconclusive
O=C(Cc1ccccc1)N1CCCCC1c1nc(CCOCC2CCOCC2)no1 (centres undefined)	none
Cn1nc(C2CC2)cc1NC(=O)c1ccccc1	none (no result: NPR1 antag, Luciferase inh)
CN(C)c1nc(-c2ccncc2)nc2c1CCN(C(=O)c1ccn[nH]1)C2	none
